# A selection: hits, their analogues and other compounds. The true share with any hit is near 11%.
# ALDH1A1 inh: qHTS Assay for Inhibitors of Aldehyde Dehydrogenase 1 (ALDH1A1); Aldehyde dehydrogenase 1A1 (Homo sapiens), P00352; Purified ALDH1A1, NADH fluorescence, propionaldehyde substrate; Potency, µM (doses to about 75.3 µM), without a hit: at the highest dose activity, negative = inhibition, actives largely listed as inhibitors; 220,000 compounds, 7.3% hits; AID 1030, 2008;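 further: potency means the concentration at half of the fitted maximal effect; plate controls were no enzyme wells and a reference inhibitor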
# IMPase Li inh: qHTS Assay for Identifying the Cell-Membrane Permeable IMPase Inhibitors: Potentiation with Lithium | CHO-M1 cells, IP1 TR-FRET (IP-One), carbachol + lithium | Potency, µM (top dose mostly 59.4 µM), for the others: at the highest dose activity, negative = IMPase inhibition, actives largely listed as inhibitors | 210,000 compounds, 0.35% hits | AID 1457, 2008; active means well fitted curve in the direction sought with a large enough effect; inconclusive means small, poorly fitted or top-dose-only effect, or another doubt; inactive means no such curve, though single readings can be large; an effect the other way counts as inactive or inconclusive;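 further: IP1 builds up when IMPase is blocked and the TR-FRET signal falls; potency means the concentration at half of the fitted maximal effect; plate controls were basal vehicle for no effect and high inhibitor control for full effect; nearly all actives have a fitted effect of over 50% in size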
#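 Test compounds were applied to CHO-M1 cells previously cultured for 16–30 h at 2000 per well. A small lithium amount accompanied them; after 30 min at 37C, IP1 was quantified by TR-FRET.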
# IMPase cell inh: qHTS Assay for Identifying the Cell-Membrane Permeable IMPase Inhibitors | inhibition (IP1 accumulation), % at 46.1 µM | Inositol monophosphatase 1 (Rattus norvegicus), P97697 | CHO-M1 cells, IP1 accumulation, HTRF TR-FRET ratio | AID 901, 2007 | 120,000 tested, under 10 active; active means well fitted curve in the direction sought with a large enough effect in the signal ratio, not every such curve was filed as active; inconclusive means small, poorly fitted or top-dose-only effect, or a change in a side signal; inactive means no such curve, though single readings can be large or run the other way; the % refers to the signal ratio;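 further: cells stimulated with carbachol in lithium chloride buffer; plate controls were DMSO basal wells for no effect and reference inhibitor wells for full effect; higher means more IMPase inhibition seen as more IP1 and lower FRET ratio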
# Target sequence (P97697 whole entry, looked up): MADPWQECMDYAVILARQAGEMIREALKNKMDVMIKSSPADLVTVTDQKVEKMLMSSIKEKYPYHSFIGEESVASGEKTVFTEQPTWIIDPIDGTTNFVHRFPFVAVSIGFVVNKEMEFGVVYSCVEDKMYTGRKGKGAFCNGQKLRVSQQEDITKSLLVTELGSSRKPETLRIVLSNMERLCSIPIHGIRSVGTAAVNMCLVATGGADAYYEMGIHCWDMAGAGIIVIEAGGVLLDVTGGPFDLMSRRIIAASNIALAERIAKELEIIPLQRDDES
#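 CHO-M1 cells (CHO stably expressing M1 receptor), compound up to 46 uM final, stimulated with carbachol (50 uM as added) in buffer with 50mM LiCl, pH 7.4, 30 min at 37C. Cytosolic IP1 read by TR-FRET; AC50 from Hill fits.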
# PNC inhibitor: High Content Assay for Compounds that inhibit the Assembly of the Perinucleolar Compartment. PC3M PTB-GFP, PNC prevalence imaging, 16 h; active compounds read low. activity change (PNC), negative = inhibition, % at 10 µM. 140,000 compounds, 3.1% hits. AID 2417, 2010;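 active means readout at or below -70, meaning at least 70% loss of cells showing the perinucleolar compartment, a nuclear body marking cancer cells; inconclusive means readout between -30 and a set limit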;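 further: plate controls were DMSO wells for no effect and camptothecin positive control wells for full effect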
#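 PC3M cells stably expressing PTB-GFP, 750–1000 cells/well, treated 16 h at 37 °C with compound (23 nl of library stock), in duplicate. After paraformaldehyde fixation and Hoechst stain, imaged at 20x; PNC prevalence scored by image analysis.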
# HPGD block: qHTS Assay for Inhibitors of HPGD (15-Hydroxyprostaglandin Dehydrogenase); purified HPGD, NADH fluorescence kinetic, PGE2 substrate; Potency, µM, inactives show top-dose activity change, negative = inhibition, usual class: inhibitors; 150,000 compounds, 4.3% hits; AID 894, 2007; further: potency means the concentration at half of the fitted maximal effect
# Target sequence (P15428 whole entry, looked up): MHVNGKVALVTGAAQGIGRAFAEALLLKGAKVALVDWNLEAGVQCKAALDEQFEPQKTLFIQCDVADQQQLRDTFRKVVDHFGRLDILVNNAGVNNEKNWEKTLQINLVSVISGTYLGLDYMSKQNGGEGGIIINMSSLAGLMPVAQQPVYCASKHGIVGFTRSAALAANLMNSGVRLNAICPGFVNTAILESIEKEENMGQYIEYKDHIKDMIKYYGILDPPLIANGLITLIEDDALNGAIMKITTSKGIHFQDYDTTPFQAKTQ
#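 NADH formation kinetics: reaction with 30 uM PGE2 and 1 mM NAD+ (final), 20 nM enzyme, Tris-HCl pH 8 with Tween 20, after 15 min compound preincubation at room temperature. Fluorescence change, last versus first of five reads.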
# 12-hLO inh: qHTS Assay for Inhibitors of 12-hLO (12-human lipoxygenase). Polyunsaturated fatty acid lipoxygenase ALOX12 (Homo sapiens), P18054. purified 12-hLO, xylenol orange hydroperoxide absorbance. 150,000 compounds, 0.12% hits. Potency, µM (titrated, usually from 57.1 µM), without a hit: top-dose activity change, negative = inhibition, most hits filed as inhibitors; active means well fitted curve in the direction sought with a large enough effect; inconclusive means small, poorly fitted or top-dose-only effect, or another doubt; inactive means no such curve, though single readings can be large; an effect the other way counts as inactive or inconclusive; further: potency means the concentration at half of the fitted maximal effect; nearly all actives have a fitted effect of over 55% in size
#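 Hydroperoxide formation by human 12-lipoxygenase from 40 uM arachidonic acid was followed colorimetrically via ferric-xylenol orange complex, using the 573/405 nm absorbance ratio. Enzyme concentration was 150 nM, with 30 min reaction at room temperature.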
# * = called active by the depositor; u = inconclusive; x = no result shown; [ ] = remark or other dose. Unless noted, the call rests on the fitted dose curve; in most records, active means well fitted inhibition curve with a large enough effect (not every such curve was filed as active); inconclusive means small, poorly fitted or top-dose-only effect, or another doubt; inactive means no such curve, though single readings can be large or run the other way. Unless noted, on the % scale 0 is the no-effect control and ±100 the full control effect.
SMILES,ALDH1A1 inh,IMPase Li inh,IMPase cell inh,PNC inhibitor,HPGD block,12-hLO inh
CC1CCCC(C)N1C(=O)CSc1nnc(-c2cccs2)o1 (centres undefined),u,17.1%[38.3 µM],-1.9,-9.5,u,-2.2%
O=C1c2ccccc2C(O)(Cc2ccccc2)N1C1CCCCC1 (centres undefined),22.4µM*,4.5%[38.3 µM],-5.8,u,-12.5%,-10.6%
OC[C@@H]1O[C@@H](n2cnc3c(Nc4ccccc4)ncnc32)[C@@H](O)[C@H]1O,x,x,-0.6,x,x,-4.0%
Cc1noc(NC(=O)c2ccccc2)c1C#N,10µM*,6.8%,-6.8,-17.9,-26.8%,2.6%
Cc1ccc(CNC(=O)/C=C/C(=O)O)cc1,0.3%,-2.5%,x,x,x,x
CC(=O)NC(C)C(=O)OCC(=O)c1ccc(-c2ccccc2)cc1 (centres undefined),u,0.7%,x,x,x,x
COc1ccc(OC)c(C2CC(=O)N3CN(c4ccccc4)CSC3=C2C#N)c1 (centres undefined),7.94µM*,9.6%[38.3 µM],6.6,34.5,7.08µM*,u
Cc1cc(N2CCCC2)ccc1/C=C1\NC(=S)N(C)C1=O,4.47µM*,66.0%,x,x,x,x
COC(=O)c1ccc2c(=O)n3c(nc2c1)SCC(c1ccccc1)=N3,u,10µM*,1.0,35.6,u,2.2%
COc1ccc2c(c1)C(=O)[C@H](OC(=O)Nc1ccc(OC(F)F)cc1)[C@@H](c1ccc(OC)c(Br)c1)O2,3.8%,0.3%,x,x,-8.3%,x
Cc1ccc(S(=O)(=O)CCC(=O)Nc2ccc(F)cc2)cc1,u,7.1%,x,x,x,x
CC(C)C(c1nnnn1C1CCCCC1)N1CCc2ccccc2C1 (centres undefined),25.1µM*,22.7%[38.3 µM],2.8,8.7,-11.6%,-7.8%
CCOC(=O)c1sc(NC(=O)CSc2nnc(Cc3ccccc3)o2)c(C#N)c1C,0.562µM*,17.6%[38.3 µM],-5.8,-13.5,2µM*,-17.1%
O=C1CC(N2CCN(Cc3ccccc3)CC2)C(=O)N1c1ccc2c(c1)OCCO2 (centres undefined),7.08µM*,41.4%[38.3 µM],15.7,u,-5.0%,10.3%
CCc1ccccc1,-6.9%,-4.2%,x,x,-3.5%,0.8%
CC1CCN(CCCOc2ccc(Br)cc2Cl)CC1,-3.8%,12.9%,x,x,x,x
O=C(Nc1ccc(Cl)cc1)N1CCC(CO)(Cc2ccccc2)CC1,12.6µM*,8.5%,x,x,x,x
COc1cc(C=C2C(=O)c3ccccc3C2=O)cc(OC)c1OC,1.58µM*,-0.4%,x,x,x,x
O=C1CCCc2nc(N3CCN(c4ccccc4)CC3)ncc21,4.9%,11.2µM*,-7.6,7.1,-12.9%,-2.9%
COc1ccc(-c2[nH]nc3c2C(c2ccoc2)C(C#N)=C(N)O3)cc1 (centres undefined),-0.7%,19.1%,7.8,u,12.6µM*,-1.2%
CC(=O)Nc1ccc(N2C(=O)CC(N3CC(C)OC(C)C3)C2=O)cc1 (centres undefined),7.94µM*,-13.7%[38.3 µM],-3.5,7.9,-14.4%,3.8%
COc1ccc(NCC(=O)Nc2ccc(Cl)cc2C)c(OC)c1,4.47µM*,23.6%[38.3 µM],-7.8[1.84 µM],u,7.94µM*,-2.6%
Cc1cc(Nc2ccc(Cl)cc2)n(-c2ccccc2)n1,-8.9%,34.0%[38.3 µM],0.7,-14.4,7.94µM*,-13.5%
COc1ccccc1N=Nc1nc(-c2ccccc2)c(-c2ccccc2)[nH]1,22.4µM*,2.2%,-0.5,-18.2,-10.5%,-2.5%
CC(C)NC(=O)C1CCN(C2CCN(C(=O)c3scc4c3CCCC4)CC2)CC1,u,2.2%,x,x,x,x
SMILES,ALDH1A1 inh,IMPase Li inh,IMPase cell inh,PNC inhibitor,HPGD block,12-hLO inh
CN1C(=S)N(c2cccnc2)C(=O)/C1=C\c1ccc(N(C)C)cc1,12.6µM*,12.6%,x,x,x,x
CCC1CCc2c(sc3ncnc(N4CCOCC4)c23)C1 (centres undefined),-12.2%,22.9%[38.3 µM],-0.9,-125.8*,-27.4%,8.7%
Cc1[nH]c2ccccc2c1CN1CCC(Cc2ccccc2)CC1,u,33.1%,x,x,x,x
COc1cc(NC(=O)CSc2ncnc3c2cnn3Cc2ccccc2)cc(OC)c1,u,7.4%[38.3 µM],9.4,39.3,-16.2%,-2.4%
CCCCSc1nc(C)[nH]c1[N+](=O)[O-],1.2%,25.6%[38.3 µM],5.8,40.6,0.7%,-2.8%
O=C(c1csnn1)N1CCC[C@@]2(CCN(c3ccccn3)C2)C1,0.2%,8.6%,x,x,-11.0%,7.4%
COc1ccccc1CN1CCN(Cc2nc(-c3cccs3)no2)CC1,0.6%,13.4%,x,x,x,x
Cc1ccc(S(=O)(=O)/N=C(\CCl)N2CCOCC2)cc1,28.2µM*,-1.5%,x,24.2,-16.8%,-0.5%
Cc1ccc(CSC2=NCCN2C(=O)c2ccc([N+](=O)[O-])cc2)cc1,15.8µM*,6.6%,x,x,x,x
COC(=O)c1ccc(S(=O)(=O)NCCSc2nnc3c4ccccc4n(C)c3n2)cc1,15.8µM*,u,4.7,15.7,u,-4.9%
COc1ccc(-c2nc(N)c3ncn([C@H]4O[C@@H](CO)[C@@H](O)[C@@H]4O)c3n2)cc1,10.8%[13.5 µM],-7.4%,x,x,-4.2%,1.1%[11.4 µM]
CCOC(=O)CSC(=S)NC(=O)c1ccc(OC)cc1,u,-10.3%,x,4.7,10µM*,-0.7%
CCc1ccccc1N(C)C(=O)CCc1nc(-c2ccc(C)cc2)no1,-12.7%,27.9%[38.3 µM],4.6,12.4,14.1µM*,-5.5%
O=c1cc(-c2cccc(O)c2)oc2cc(O)ccc12,u,9.5%,8.4,x,u,-0.6%
Cc1ccc(C(=O)CSc2n[nH]c(C)n2)cc1,u,-2.2%[38.3 µM],-11.0,11.5,u,-25.4%
COc1cc(C(=O)Nc2nnc(C(C)(C)C)s2)c([N+](=O)[O-])cc1OC,u,2.8%,x,-3.2,20µM*,-0.7%
O=C1C(C2=C(O)c3ccccc3C2=O)=Nc2ccccc21,1.26µM*,51.5%[38.3 µM],3.1,31.0,-18.1%,-17.9%
Nc1nc(SCC(=O)c2ccc(Oc3ccccc3)cc2)n[nH]1,14.1µM*,20.6%[38.3 µM],-2.2,u,-29.8%,-11.1%
